Data as given in PubChem BioAssay (NCI).
“And” between values parts separate entries of the source, which are not always exact repeats. Equal values may be shown once. The panel holds about 79,000 compounds, 15% with a hit somewhere; the sample as a whole holds those more often. Rule as the data show it: active = growth inhibition above about 70%; inactive = the rest.

How the values were obtained:
[1] = NCI Yeast Anticancer Drug Screen. Data for the rad50 strain (AID 155);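 also: 0% = growth of vehicle-only cultures of the same strain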; conditions: S. cerevisiae rad50 strain growth inhibition, hits give high values; at 50.0 µM unless noted
Procedure, shortened: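 Inhibition values express reduced yeast growth in compound-treated cultures relative to vehicle-treated controls.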

[2] = NCI Yeast Anticancer Drug Screen. Data for the mec2-1 strain (AID 157); conditions: S. cerevisiae mec2-1 strain, hits give high values; at 50.0 µM unless noted
Procedure, shortened: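 Growth inhibition is read against vehicle-treated controls after compound exposure of the mec2-1 yeast strain, which is defective in DNA damage repair or cell cycle control.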

[3] = NCI Yeast Anticancer Drug Screen. Data for the sgs1 mgt1 strain (AID 161);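 also: 0% = growth of cultures given vehicle only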; conditions: S. cerevisiae sgs1 mgt1 strain, hits give high values; at 50.0 µM unless noted
Procedure, shortened: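 Compounds are added to genetically altered yeast, and growth is compared with cultures given vehicle alone to give percent inhibition.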

[4] = NCI Yeast Anticancer Drug Screen. Data for the cln2 rad14 strain (AID 165);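 also: 0% = growth equal to vehicle treated cultures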; conditions: S. cerevisiae cln2 rad14 strain, hits give high values; at 50.0 µM unless noted
Procedure, shortened: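 Growth inhibition, relative to vehicle-treated controls, is the read-out. The test organism is a yeast strain with defined genetic alterations, cln2 rad14.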

[5] = NCI Yeast Anticancer Drug Screen. Data for the bub3 strain (AID 167); conditions: S. cerevisiae bub3 mutant strain, hits give high values; at 50.0 µM unless noted
Procedure, shortened: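 Steps: expose the mutant yeast strain to compound; grow alongside vehicle-treated cultures; measure growth; express inhibition against the vehicle cultures.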

[6] = NCI Yeast Anticancer Drug Screen. Data for the mlh1 rad18 strain (AID 175); conditions: S. cerevisiae mlh1 rad18 strain growth inhibition, hits give high values; at 50.0 µM unless noted
Procedure, shortened: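 Cells of a genetically altered yeast strain, deficient in DNA damage repair, were treated with compound. Their growth was then compared with that of vehicle-treated cultures to give inhibition.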

Measured: growth inhibition

C=C1C(=O)O[C@@H]2O[C@@]3(C)CC[C@H]4[C@H](C)CC[C@@H]1[C@@]24O3
inactive: [1] 26.6% | [2] 26.9% | [3] 52.1% | [4] 22% | [5] 12.2% | [6] 40.5%

Cc1cc(C)nc(NS(=O)(=O)c2ccc(Nc3c4ccccc4nc4c(C(=O)Nc5ccc(S(=O)(=O)Nc6cc(C)on6)cc5)ccc(Cl)c34)cc2)n1
inactive: [1] 32.9% | [2] 45.1% | [3] 23.1% | [4] 42.2% | [5] 18.9% | [6] 41.5%

Nc1ccc(N=Nc2c(S(=O)(=O)O)cc3ccccc3c2S(=O)(=O)O)cc1
inactive: [1] -23% | [2] -30.4% | [3] -38.2% | [4] -18.3% | [5] -46.5% | [6] -27.6%

O=C1NCCCC1C(=O)Nc1cccc2c1NCCC2 (centres undefined)
inactive: [1] -10.2% | [2] -40.4% | [3] 0.95% | [4] -1.45% | [5] 39.6% | [6] -32.4%

Nc1c(N2CCOCC2)c(=O)nc2[nH]/c(=C\c3ccccc3)c(=O)n12
inactive: [1] 8.5% | [2] -20.7% | [3] 4.75% | [4] 22% | [5] 8% | [6] -46.8%

O=C(O)c1cccc(-c2ccccc2)c1O.O=C(O)c1cccc(-c2ccccc2)c1O.[Cu]
inactive: [1] 41.2% | [2] 39.5% | [3] 21.6% | [4] 2.6% | [5] 33.9% | [6] 32.4%

Oc1ccc(-c2c3ccccc3c(-c3ccc(O)cc3)c3ccccc23)cc1
inactive: [1] -0.85% | [2] -9.6% | [3] -31.6% | [4] -7.2% | [5] -9.15% | [6] 1.15%

CC(C)(C)N=NNc1cn(C2OC(CO)C(O)C2O)c(=O)[nH]c1=O (centres undefined)
inactive: [1] -16.3% | [2] -17.6% | [3] -16.9% | [4] 9.5% | [5] -6.2% | [6] -15.7%

O=C(C[n+]1cc(Br)cc2ccccc21)c1ccc(F)cc1
inactive: [1] 24.8% | [2] 19.9% | [3] 37.3% | [4] 39.4% | [5] 4.7% | [6] 30.2%

Cc1ccc(C2=Nc3cc(C)c(Cl)cc3S(=O)(=O)NN2)cc1
inactive: [1] -29.1% | [2] -24.9% | [3] -48.8% | [4] -5.2% | [5] -18.5% | [6] -26.8%

CC(C)COC(c1ccc2c(c1)OCO2)C(C)Br (centres undefined)
inactive: [1] 34.5% | [2] 39.5% | [3] 22.4% | [4] 0.3% | [5] 48.5% | [6] 58.5%

Cc1ccccc1C(=O)c1ccccc1C
inactive: [1] -16.3% | [2] -9.95% | [3] -7.2% | [4] -34% | [5] -1.55% | [6] -9.9%

CC1CCCC(CC(=O)O)(CC(=O)O)C1 (centres undefined)
inactive: [1] -14.1% | [2] -33.6% | [3] -5.1% | [4] -29.3% | [5] -4.1% | [6] -21.4%

COc1ccc(C)cc1S(=O)(=O)c1ccc(Cl)cc1[N+](=O)[O-]
inactive: [1] -2.55% | [2] -11.1% | [3] 2% | [4] -12.7% | [5] 2.25% | [6] -25.1%

Cc1ccc(C2=CC=C(c3ccccc3)C2)cc1
inactive: [1] -22.1% | [2] 5.8% | [3] -24.1% | [4] 58.6% | [5] 4.4% | [6] 36.6%

C1=C(Nc2ccccc2)C(=Nc2ccccc2)C=C(Nc2ccccc2)C1=Nc1ccccc1
inactive: [1] -17.2% | [2] -4.25% | [3] -3.1% | [4] 7.1% | [5] 1.65% | [6] 5.4%

CC(=O)N1C(=O)C2(c3ccccc31)c1cccc3c1C(=C1C(=O)OC(=O)C12)C(=O)N3C(C)=O (centres undefined)
inactive: [1] 64.5% | [2] 22.4% | [3] 52.3% | [4] 9.55% | [5] 8.85% | [6] 48.1%

CN(/C(=C/C(=O)c1ccccc1)C(=O)c1ccccc1)/C(=C/C(=O)c1ccccc1)C(=O)c1ccccc1
inactive: [1] -27.4% | [2] 3.2% | [3] -0.95% | [4] -5.25% | [5] -4.5% | [6] 26.8%

O=C1/C(=C\c2ccccc2)Sc2cc[nH]c21
inactive: [1] 13.5% | [2] 1.3% | [3] 4.5% | [4] -1.95% | [5] -1.85% | [6] 17.2%

ON=C1CCC(c2ccccc2)CC1 (centres undefined)
inactive: [1] -21.3% | [2] -24% | [3] 13.8% | [4] -24.2% | [5] 2.85% | [6] -9.6%

CCN(c1ccccc1)S(=O)(=O)C(C)S(=O)(=O)N(CC)c1ccccc1
inactive: [1] -1.05% | [2] -10.5% | [3] -1.2% | [4] -19.8% | [5] 2.2% | [6] -6.85%

Cc1cc(C(=O)c2ccccc2)on1
inactive: [1] 4.05% | [2] -22.6% | [3] -11.9% | [4] -36.1% | [5] 7.7% | [6] 4.55%

N#CC(C(=O)C(=O)Nc1nccs1)c1ccccc1 (centres undefined)
inactive: [1] 5.85% | [2] -0.85% | [3] 4.75% | [4] 41.9% | [5] 17.2% | [6] 16%

CCOC(=O)C1SC(=Nc2ccccc2)N=C1C (centres undefined)
inactive: [1] 11.3% | [2] -11.7% | [3] 28.1% | [4] -4.15% | [5] -19.6% | [6] -4.5%

Cc1cc(=O)oc2c(C)c(OCCCOc3ccc4c(C)cc(=O)oc4c3C)ccc12
inactive: [1] -29.8% | [2] -15.6% | [3] -6.1% | [4] 11.1% | [5] -30.8% | [6] -34.3%

COc1ccc(C(C)c2cc(N=NC(N)=O)c(OC)cc2O)cc1 (centres undefined)
inactive: [1] -2.7% | [2] -3.6% | [3] -4.1% | [4] -4.25% | [5] 16.9% | [6] 12.7%

CCOC(=O)C(=CN1CCNC1=S)C(=O)OCC
inactive: [1] -30.6% | [2] -33.6% | [3] -25.6% | [4] -1.6% | [5] -15.8% | [6] -3.85%

CCN(CCO)C(=O)Nc1ccc(Cl)cc1
inactive: [1] -6.1% | [2] -31.6% | [3] 11.1% | [4] 8.6% | [5] 0.55% | [6] -7.65%

CC1(C)C2(Cl)C(Cl)=C(Cl)C13C(Cl)(c1ccc([N+](=O)[O-])cc1C1(Cl)C(Cl)(Cl)C4(Cl)C(Cl)=C(Cl)C13C4(C)C)C2(Cl)Cl (centres undefined)
inactive: [1] 0.55% | [2] -10.1% | [3] -27.9% | [4] -7.6% | [5] -2.5% | [6] 13%

CC(=O)[C@@]1(O)CC[C@H]2[C@@H]3CC=C4C[C@@H](Cl)CC[C@]4(C)[C@H]3CC[C@@]21C
inactive: [1] -16.9% | [2] 4.85% | [3] 13.8% | [4] -2.75% | [5] 8.5% | [6] 7.1%

CCCOC(=O)c1cccnc1
inactive: [1] -13.2% | [2] -29.6% | [3] -14.7% | [4] 0.7% | [5] -6.75% | [6] -8.65%

OCC(O)C1OC(O)C(O)C(O)C1O (centres undefined)
inactive: [1] 1.45% | [2] -7.75% | [3] -32.2% | [4] -49.4% | [5] -6.75% | [6] 10.4%

Cc1cc(=O)[nH]c(NNC(C#N)c2ccc(O)cc2)n1 (centres undefined)
inactive: [1] -26% | [2] -51.3% | [3] -48.4% | [4] -7.6% | [5] -18.6% | [6] -41.8%

C=C(C)[C@H]1CC(=O)[C@@]2(C)C[C@H]3O[C@]3(C)CC/C=C(\C)CC[C@H]12
inactive: [1] 20.2% | [2] 14.4% | [3] 33.2% | [4] 15.1% | [5] 31.1% | [6] 51.5%

COc1cc2c(cc1OC)C(=O)/C(=C/c1cc(OC)c(OC)c(OC)c1)C2
inactive: [1] -33.8% | [2] -35.5% | [3] -69.8% | [4] -38.6% | [5] -12.8% | [6] -69%

CCN(CC)CCCCCCNc1cc(OC)c(OC)c2c(C)ccnc12
inactive: [1] 23.6% | [2] 18.1% | [3] 5.6% | [4] -14.4% | [5] -1.8% | [6] 28.2%

Cc1cccc(Cl)c1NC(=O)c1c(Cl)c(Cl)c(Cl)c(Cl)c1C(=O)O
inactive: [1] 11.4% | [2] 10.6% | [3] -0.35% | [4] -30.1% | [5] -1.65% | [6] 22.2%

O=[N+]([O-])c1ccc(C[n+]2ccccc2)cc1
inactive: [1] -1.25% and 31.9% | [2] 13.2% and -3.9% | [3] -4.2% and -1.45% | [4] -15.8% and 16.4% | [5] -6.95% and -2.65% | [6] -18.2% and 13.7%

O=S1(=O)OCCOS(=O)(=O)C1C1c2ccccc2-c2ccccc21
inactive: [1] 13.4% | [2] 2.95% | [3] 18.7% | [4] 7.6% | [5] -1.25% | [6] -32.3%
